# Measured values taken from the OligoGym collection.
# Molecular target: TUBAL3
# Experiment: pooled miR-30 sensor sort-seq; sequence = guide strand
# Settings: shRNA
# Note: reference of the scale not given here.
row,Sequence,sensor-assay potency score (higher = more potent)
1,TTCATTGTTGGTACTGACCCAC,0.0791
2,TTTGTCAGCAGAGACGATGGGG,0.442
3,TAAGGTACCAGGTTGGTCTGGA,0.512
4,TAGTGTGGAACCTAGAGTCTTG,-0.173
5,TGCATTTTCCAGCTGATCCTGT,-0.383
6,TTGTCCACCATGAAGGTACAGT,-0.604
7,TTAAGAGAGACGTAAACCCTGA,-0.309
8,TAGACCGAGAACTCCAGCTTAG,-0.779
9,TTCAATTAGGTCTACATTCAAG,-1.3

# Molecular target: TUBB2B
# Experiment: as above
# Settings: shRNA
row,Sequence,sensor-assay potency score (higher = more potent)
1,TTCATTGTAGTAAACATTGATT,-0.873
2,TAGTAAACATTGATTCTCTCCA,0.0212
3,ATGCAGTAGGTTTCATCTGTGT,-0.689
4,AACACGAAATTGTCTGGTCTGA,-0.953
5,AACATTGATTCTCTCCAGCTGC,-0.381
6,TAAACATTGATTCTCTCCAGCT,-0.472
7,TCGTTGTCAATGCAGTAGGTTT,-1.57
8,ATGCTCATCACTGATGACCTCC,-0.227
9,TAACCGAATCCATCGTGCCTGG,-0.853
10,TTCCACCAGCTGGTGGACCGAG,-1.21
11,TCCATGGTAACTGCCAGTGGGG,-1.71
12,GTAAACATTGATTCTCTCCAGC,-1.79

# Molecular target: TUBGCP5
# Experiment: as above
# Settings: shRNA
row,Sequence,sensor-assay potency score (higher = more potent)
1,TTTGTGGCTGTTGACATCCAAG,-1.62
2,TAACGGTGTCCTGTCTACCTGA,-0.629
3,TTAATCTCTTCCAACTAGCAGC,-0.324
4,TAAACTATGAGGAAACTGGGAG,0.101
5,TACAACTCTATACAGTATCTAC,-0.752
6,TTCTGTTTTGATCTTGTTCTTC,0.0443
7,TTTTTCTGCAGTACTAACCAGT,-0.246
8,TGGATCATGAACATCATCCAGT,-0.749
9,TATTGTAGTATCATTATTGATG,-0.448
10,ATCTCTTCCAACTAGCAGCTTT,-0.582
11,TTGATCTTGTTCTTCTAACGGT,0.145
12,TAGATAGACGTGAACTATCTTC,-0.283

# Molecular target: TULP4
# Experiment: as above
# Settings: shRNA
row,Sequence,sensor-assay potency score (higher = more potent)
1,TTGAAATTTATCCTCTGTGGAG,-0.662
2,TTGTCTTATTCAACTTCTTTGA,-0.83
3,TTCTTCTGCTCGGCTGTCCAGG,-0.627
4,TTTCTGACTCTTCACTTTCTTC,-1.27
5,AACATTGTAGAACTTGACCATG,-1.37
6,TTCAAGCACACATCCACTGGGG,0.492
7,TTGTAGAACTTGACCATGGCAC,0.0563
